Screens (PubChem BioAssay)
Shown are actives, neighbours in structure and some others; about 19% of the full set was active somewhere.
TDP1 block: blocks human tyrosyl-DNA phosphodiesterase 1; Q9NUW8; recombinant TDP1, AlphaScreen DNA substrate cleavage; Potency, µM (highest dose often 130 µM), for inactives: at the top dose activity change, negative = inhibition, actives largely listed as inhibitors; 350,000 compounds, 0.28% hits; AID 485290; note: potency is the fitted concentration of half-maximal effect; % is set by controls: 0 for no effect and ±100 for the full control effect; nearly all actives have a fitted effect of over 40% in size
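Here, a 5' biotin and 3' phosphotyrosine-FITC DNA oligonucleotide reports Tdp1 activity: intact substrate bridges AlphaScreen beads, while cleavage leaves a 3' phosphate and drops signal. All incubations at room temperature.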
DT40 TDP1 no CPT: qHTS for Inhibitors of human tyrosyl-DNA phosphodiesterase 1 (TDP1): qHTS in cells in absence of CPT | DT40 Tdp1-/- hTDP1 cells, no CPT, ATP luminescence, 48 h | Potency, µM (top dose mostly 46.2 µM), inactives show at the top dose activity change, negative = growth inhibition, hits mostly inhibitors | 420,000 compounds, 15% hits; note: potency is the fitted concentration of half-maximal effect; % is set by controls: 0 for no effect and ±100 for the full control effect; nearly all actives have a fitted effect of over 55% in size
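Cells were dispensed at 400 per well, compounds added by pin tool, plates incubated ≥48 hr at 37 °C, then CellTiter-Glo added for 30 min at room temperature before luminescence reading. Line: DT40 Tdp1-/- complemented with hTDP1; camptothecin omitted.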
HepG2 tox: HepG2 cytotoxicity, counter-screen for TGF-b inhibitors; HepG2 CAGA-GFP viability, ATP luminescence, 18 h; Potency, µM (doses to about 46.1 µM), for the others: at the highest dose activity change, negative = cytotoxicity, most hits filed as cytotoxic; 410,000 compounds, 0.76% hits; note: potency is the fitted concentration of half-maximal effect
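CellTiter-Glo luminescence gave cytotoxicity after 18 hours at 37 degrees C. The cells were HepG2 CAGA-GFP in 1% FBS DMEM, stimulated with 500 pg/mL TGF-beta after compound addition. %Activity was normalised to no-cell wells (complete cell-killing) and DMSO (no toxicity), and curves were fitted and classified.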
TGFb SMAD3 inh: inhibitors of TGF-b signaling; Potency, µM (series often up to 46.1 µM), for inactives: at the top dose activity, negative = inhibition, hits mostly inhibitors; HepG2 CAGA-GFP TGF-b/SMAD3 reporter, GFP fluorescence, 18 h; TGF-beta stimulated, 500 pg/mL final; 410,000 compounds, 1.2% hits; note: potency is the fitted concentration of half-maximal effect; % is set by controls: 0 for no effect and ±100 for the full control effect; nearly all actives have a fitted effect of over 65% in size
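First, reporter cells (HEPG2 CAGA-GFP) rested 2 h at 37 degrees C. Next, compounds were pinned in and TGF-beta added to 500 pg/mL final. After 18 h, GFP was imaged per cell and summed per well.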
TDP1 cell CPT: growth inhibition of DT40 Tdp1-/-;hTDP1 cells with camptothecin (screen for TDP1 inhibitors). chicken DT40 Tdp1-/-;hTDP1 cells + 20 nM CPT, ATP luminescence, 48 h. Potency, µM (highest dose often 46.2 µM), for inactives: at the top dose activity change, negative = growth inhibition, usual class: inhibitors. 420,000 compounds, 12% hits. AID 686979; note: potency is the fitted concentration of half-maximal effect; % is set by controls: 0 for no effect and ±100 for the full control effect; nearly all actives have a fitted effect of over 55% in size
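Chicken DT40 Tdp1-/- cells stably complemented with human TDP1 were seeded at 400 cells/well in medium containing 20 nM camptothecin, exposed to pin-transferred compounds, and grown at 37 °C for at least 48 hr. Viability was read as ATP luminescence.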
IL-1B inflam inh: blocks inflammasome-driven IL-1 beta release; THP-1 LPS/ATP IL-1B secretion, AlphaLISA, 16 h; hits give low values; activity change, % at 57.5 µM; 360,000 compounds, 4.7% hits; in the data active = activity change below about -50%; inconclusive = mostly about -30% to -49%; note: % is set by controls: 0 for no effect and ±100 for the full control effect
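Secreted IL-1B measured by AlphaLISA bead assay after 16 h compound exposure of THP-1 cells; compounds (final up to 57.5 uM) added 1 h before LPS (250 ng/mL) and ATP (1.25 mM) stimulation; lower signal means less secretion.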
* = called active by the depositor; ? = inconclusive; nt = not tested or not shown; [ ] = another dose, or the depositor's remark. Unless noted, calls come from the whole dose curve; as a rule, active = well fitted curve in the direction sought with a large enough effect; inconclusive = small, poorly fitted or top-dose-only effect, or another doubt; inactive = no such curve, though single readings can be large; an effect the other way counts as inactive or inconclusive.

SMILES	TDP1 block	DT40 TDP1 no CPT	HepG2 tox	TGFb SMAD3 inh	TDP1 cell CPT	IL-1B inflam inh
COc1ccc(Sc2ccccc2CN(C)C)cc1OC	1.0%	?	-1.2%	20.2%	-19.6%	-18.4
CC(=O)Nc1ccc(NC(=O)C(C)OC(=O)C2(c3ccc(Cl)cc3)CCCC2)cc1 (centres undefined)	2.7%	?	-3.7%	-24.9%	-6.9%	-1.3
O=C(OCCOc1cccc(Cl)c1)c1ccc2ncsc2c1	nt	15.7%	6.1%	9.5%	4.6%	22.1
CCn1c(CN2CCCCC2)nc2cc(NC(=O)COc3ccc(C(C)(C)C)cc3)ccc21	1.6%	8.2µM*	-3.2%	-0.1%	11.6µM*	nt
CCOC(=O)Cc1c(C)nc2c(-c3ccc(Cl)cc3)c(C)[nH]n2c1=O	5.3%	23.1µM*	-9.0%	?	23.1µM*	42.3
COc1cccc(C(=O)N2N=C(c3ccccn3)CC2(O)C(F)(F)F)c1 (centres undefined)	5.9%	4.61µM*	8.9%	?	20.6µM*	123.0
COc1ccc(C(=O)NNC(=O)C(=O)Nc2ccc(C)c(Cl)c2)cc1	9.5%	?	21.0%	12.7%	23.1µM*	-10.7
CCCCNC(=O)CO/N=C(\C)c1cc2ccccc2o1	4.5%	?	-3.2%	?	?	-23.7
COc1ccc(NC(=O)CSc2oc(-c3ccco3)nc2S(=O)(=O)c2ccccc2)c(OC)c1	0.0%	?	-2.7%	0.4%	?	nt
CCn1c(=O)n(CC)c2cc(N3CCCC3)c(NC(=O)c3ccc(F)cc3)cc21	6.0%	18.4µM*	9.0%	7.0%	23.1µM*	48.7
CCCCn1cc(S(=O)(=O)c2ccccc2)c(=O)c2cc(F)c(N3CCN(CCC)CC3)cc21	5.0%	20.6µM*	14.2%	-1.9%	?	nt
Cc1ccc(Cl)cc1-n1ncc2c(NCCc3ccccc3)ncnc21	5.2%	20.6µM*	-58.4%	?	16.4µM*	nt
CC(C)(C)n1nnnc1C(c1ccccc1)N1CCN(c2c(Cl)cncc2Cl)CC1 (centres undefined)	nt	16.4µM*	nt	nt	?	-12.0
CC(C)CCn1c(=O)c2sccc2n2c(CCCC(=O)NC(C)C)nnc12	2.6%	-7.5%	-12.9%	?	-16.0%	nt
Cc1cc(SCC(=O)NCc2ccc(F)cc2)nc(=O)[nH]1	2.6%	-3.7%	-18.1%	-13.9%	3.7%	nt
CC(=O)c1ccc(NC(=O)CSc2nnc3ccc(-c4ccccn4)nn23)cc1	-5.2%	8.3%	-38.1%	1.6%	2.1%	5.6
